Our source for the growth values is PubChem BioAssay (NCI).

Common to all, as to assay: NCI-60 one-dose screen, 48 h (100 = growth as untreated, 0 = no growth, -100 = all killed)
Holding throughout (details): 10 µM unless noted

Assay [1] has as its system SR leukemia.
In assay [2] the test system is RPMI-8226 leukemia.
Assay [3] concerns OVCAR-8 ovarian.
In assay [4] the test system is OVCAR-5 ovarian.
Assay [5] deals with OVCAR-4 ovarian.
The test system of assay [6] is SK-OV-3 ovarian.
Assay [7] has as its system IGROV1 ovarian.
Assay [8] concerns OVCAR-3 ovarian.
In assay [9] the test system is HS 578T breast.
The test system of assay [10] is NCI/ADR-RES ovarian.

The panel holds about 83,000 compounds, 20% with a hit somewhere; the sample as a whole holds those more often.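 Each cell line was grown in a 96-well plate and treated with one concentration of compound for 48 hours. Values below 10 were considered active.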 Unmarked numbers belong to inactive results. Active and inactive are the calls of the source.

In the case of `O=S(=O)(N=C1C(Cl)=C(Cl)C(=NS(=O)(=O)c2ccccc2)C(Cl)=C1Cl)c1ccccc1`, the growth in [1] was 46.4%; in [2] it was 79.4%; in [3], 69%; in assay [4], 73.8%; in assay [5] it was 91.9%; in assay [6], 102%. For the same molecule, the growth in [7] is 57.7%; in assay [8] it was 130%; in [9], 93.2%; in assay [10], 65.3%.
For `CCCCO[C@@H]1C=C2[C@H]3CC(C)(C)C(=O)C[C@]3(C(=O)O[C@@H]3O[C@H](CO[C@@H]4O[C@H](CO)[C@@H](OC5OC(C)C(O)C(O)C5O)[C@H](O)[C@H]4O)[C@@H](O)[C@H](O)[C@H]3O)CC[C@@]2(C)[C@]2(C)CC[C@H]3C(C)(C)C(=O)CC[C@]3(C)[C@@H]12` (stereo not given in full), the growth in [1] is 69.9%; in assay [2], 20.4%; in [3] it was 94.4%; in assay [4], 96.1%; in assay [5], 75%; in assay [6], 91.8%. Besides, the growth in [7] is 69.1%; in assay [8] it was 48.7%; in assay [9], 85.4%; in assay [10], 83.8%.
As to `CSc1ccc2c3c(n(CCCn4ccnc4)c(=O)c2c1)-c1ccccc1C3=O`, the growth was 3.2% (active) in assay [1]; 28.9% in [2]; 40.2% in [3]; 76.5% in assay [4]; 71.8% in assay [5]; 50.9% in assay [6]. The growth is 58.9% in [7], 64.5% in assay [8], 91.4% in assay [9] and 35.4% in [10].
For the molecule `CC(=O)N1N=C(c2ccc(Nc3nc(Nc4ccc(F)cc4)nc(Nc4ccc(F)cc4)n3)cc2)CC1c1ccc(N(C)C)cc1` (stereo not given), the growth in assay [1] was -4.86% (active); in assay [2] it was 4.52% (active); in assay [3], 27.6%; in assay [4], 78.4%; in [5], 62.2%; in [6], 90.6%. Further, the growth in [7] was 48%; in [8] it was 69.5%; in [9], 62.9%; in assay [10], 27.5%.
For the molecule `CCOC(=O)C/C(=N\Nc1cc(=O)[nH]c2ccc(C)cc12)C(=O)OCC`, the growth in assay [1] is 46.4%; in assay [2] it was 91.3%; in assay [3], 101%; in assay [4], 104%; in [5], 106%; in assay [6], 126%. Also, the growth in assay [7] was 98%; in [8], 101%; in assay [9], 91.8%; in assay [10], 105%.
As to `Cn1c(=O)[nH]c(=O)c2nc3c(nc21)-c1ccccc1C3=O`, the growth in assay [1] is 100%; in assay [2], 108%; in assay [3], 105%; in assay [4], 99.6%; in assay [5], 102%; in [6] it was 111%. Further, the growth in assay [7] was 108%; in assay [8] it was 107%; in assay [9], 104%; in [10], 95.2%.
Turning to `Fc1cc2[nH]ncc2c2c3c(c(-c4cn[nH]c4C(F)(F)F)nc12)CCCC3`, the growth in assay [1] is -30.2% (active); in [2], 8.27% (active); in [3], 6.94% (active); in assay [4], 4.77% (active); in assay [5] it was 24.1%; in assay [6], -24.5% (active). The growth in assay [7] is 0.245% (active); in assay [8], -11.3% (active); in assay [9] it was -18.4% (active); in assay [10] it was 45.6%.
Take `O=c1cc(CNc2cc(F)cc(F)c2)c2ccc(I)cc2[nH]1`: the growth in assay [1] was -0.446% (active); in assay [2] it was 15.8%; in assay [3], 53.5%; in assay [4], 64.3%; in assay [5] it was 60.2%; in assay [6], 39%. In addition, the growth in assay [7] was 45.9%; in assay [8], 11.2%; in assay [9], 19.9%; in assay [10], 26.3%.
As to `C/C(=N\Nc1ccccc1)c1ccc(NC2=CC(=O)c3ccccc3C2=O)cc1`, the growth in [1] was 59.2%; in assay [2], 64.3%; in [3] it was 59.8%; in assay [4], 72.5%; in assay [5] it was 43%; in [6] it was 65.3%. Further, the growth in assay [7] is 50.8%; in assay [8], 15.4%; in [9], 65.5%; in assay [10], 54%.
`c1ccc(-c2ccc3c(c2)C2(CCNCC2)CN3)cc1`: the growth was 96% in [1]; 97.5% in [2]; 99.2% in assay [3]; 98.1% in assay [4]; 91.5% in assay [5]; 79.4% in assay [6]. Besides, the growth was 73% in assay [7], 86.2% in [8], 93.6% in [9] and 94.3% in assay [10].
Regarding `O=C1C(Cl)=C(Nc2ccccc2)C(=O)c2ccccc21`, the growth in assay [1] was -21% (active); in assay [2], -7.02% (active); in [3], -32.1% (active); in assay [4], 75.7%; in [5] it was -96.9% (active); in [6] it was 75.1%. Moreover, the growth in assay [7] is -77.6% (active); in assay [8], -96.7% (active); in assay [9], 54%; in assay [10], -15.2% (active).
Turning to `S=c1ccnc[nH]1`, the growth was 131% in assay [1]; 110% in [2]; 100% in assay [3]; 101% in assay [4]; 117% in assay [5]; 113% in [6]. Further, the growth in assay [7] is 110%; in [8] it was 111%; in [9] it was 113%; in assay [10] it was 100%.
